Assay results published in PubChem BioAssay AID1347417 (National Center for Advancing Translational Sciences (NCATS), 2020).
In all, about 120,000 compounds went through this assay and about 5,300 (4.4%) were called active. Roughly 22% stayed inconclusive and do not appear here. Calls come from the whole dose curve; as a rule, active = well fitted inhibition curve with a large enough effect; inconclusive = small, poorly fitted or top-dose-only effect; inactive = no such curve, though single readings can be large or run the other way. What follows is part of a selection rich in actives, with near analogues and random picks from the rest.

Assay: qHTS Primary assay for Inhibitors of Plasmodium falciparum Dd2 growth in vitro; note: nearly all actives have a fitted effect of over 65% in size;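 for activity, negative = inhibition: plate controls were DMSO vehicle for no effect and reference drug for full effect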
Details: P. falciparum Dd2 growth, SYBR Green, 72 h; series mostly up to 28.9 µM; activity, negative = inhibition: at the top concentration
In short: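 Readout: SYBR Green fluorescence, 485 nm excitation, 535 nm emission, after ~16 h lysis at 37C. Before that, Dd2-infected red cells (2.5% hematocrit) grew 72 h with compound, 29 uM top final concentration.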
Potency is the fitted concentration of half-maximal effect.

| Structure (SMILES) | activity, negative = inhibition | Potency | outcome |
| --- | --- | --- | --- |
| CCOC(=O)C1CCN(C(=O)C2(c3ccc(NS(C)(=O)=O)cc3)CCCCC2)CC1 |  |  | inactive |
| COc1ccccc1N1CCN(S(=O)(=O)CCNC(=O)COc2ccc(F)cc2)CC1 | -1.92% (inactive) |  |  |
| COCC1CN(C(C)=O)CC12CCN(Cc1cccc(C#N)c1)CC2 (stereo not drawn) |  |  | inactive |
| O=C1CC(c2ccccc2)N(Cc2cn[nH]c2-c2ccc(F)cc2)CCCCCN1 (stereo not drawn) |  | 8.91 µM (active) |  |
| COCCNC(=O)C[C@@H]1C[C@H]2O[C@H](CNC(=O)Nc3cccc(Cl)c3)[C@@H](O)[C@H]2O1 | 20.7% [at 44.1 µM] (inactive) |  |  |
| O=C(Cn1nc(-c2ccccc2)n(CCc2ccccc2)c1=O)NC1CC1 | -4.11% (inactive) |  |  |
| Cc1ccc(S(=O)(=O)NC2(C(F)(F)F)NC(=O)N(CCc3ccccc3)C2=O)cc1 (stereo not drawn) | 12% (inactive) |  |  |
| CCOc1ccc(NC(=O)c2cnn(-c3ccccc3)c2-n2cccc2)cc1 | -18% (inactive) |  |  |
| CS(=O)(=O)Cc1ccc(-c2cccc(OCc3ccccc3F)c2)nc1 | 15.8% (inactive) |  |  |
| CCOC(=O)c1c(NC(=O)Cc2coc3ccc(CC)cc23)sc2c1CCC2 | 6.52% (inactive) |  |  |
| CN(CC1CCOC1)C(=O)c1ccc(F)cc1F (stereo not drawn) |  |  | inactive [at 5.79 µM] |
| Cc1cccc(CC(=O)N2C[C@@H](COc3ccccc3)[C@H](C(N)=O)C2)c1 | -26% (inactive) |  |  |
| CC(C)CN1CCN(C2CCOC3(CCN(S(=O)(=O)c4cccs4)CC3)C2)CC1 (stereo not drawn) | -11.2% (inactive) |  |  |
| O=C(NCc1ccc(Cl)nc1)c1cnn2c1CN([S+](=O)([O-])c1cccc(C(F)(F)F)c1)CC2 | 70.5% (inactive) |  |  |
| CN(C)C[C@@H]1CN(C)C[C@H]1NC(=O)C1CCC1 | 32.2% (inactive) |  |  |
| O=C(c1ccccn1)N1CCC2(CNS(=O)(=O)c3cnccc3O2)C1 (stereo not drawn) | 2.82% (inactive) |  |  |
| CN(C)C[C@@H]1CN(C)C[C@H]1NC(=O)c1cc2ccccc2[nH]1 | 3.28% (inactive) |  |  |
| CCOC(=O)c1ccc(NC(=O)c2c(NCc3cccs3)sc3c2CCCC3)cc1 |  | 10 µM (active) |  |
| COCCOC1CN(C2CCN(C(=O)c3ccc(OC)nc3)CC2)C12CCCCC2 (stereo not drawn) | -1.15% (inactive) |  |  |
| COc1cc(=O)n2c(c1C(=O)Nc1cccc(Br)c1)CCCC2 | 27.2% (inactive) |  |  |
| O=C(c1cnc[nH]1)N1C[C@@H](COCC2CC2)[C@H](c2ccccn2)C1 | -19.5% (inactive) |  |  |
| CC(C)(O)CCc1ccc(C(=O)N2CCOc3ccc(Cl)cc3C2)cc1 | -18.6% (inactive) |  |  |
| O=C(c1ccccc1)N1Cc2ccccc2NC(=O)C12CCNCC2 | 11.4% (inactive) |  |  |
| Cc1noc(C)c1-c1cc(-c2ccccc2Oc2ccccc2)cn2cncc12 |  | 5.62 µM (active) |  |

| Structure (SMILES) | activity, negative = inhibition | Potency | outcome |
| --- | --- | --- | --- |
| O=C(CSc1nc(=O)[nH]c2c1CCCC2)Nc1cc(C(F)(F)F)ccc1Cl | -24.7% (inactive) |  |  |
| Cc1ccc2c(C(=O)O)cc(NC(=O)C(C)C)cc2n1 | 24% (inactive) |  |  |
| CCOc1cc(C2C(C(=O)Nc3ccc(OC)cc3)=C(C)Nc3nc(SC)nn32)ccc1O (stereo not drawn) | 7.6% (inactive) |  |  |
| CCOc1ccc(NC(=O)Cn2c(-c3ccc(F)cc3)nc(C)cc2=O)cc1 | -11.4% (inactive) |  |  |
| COc1ccc(Nc2ncc3c(n2)CCN(C(=O)OC(C)(C)C)C3)cc1 |  | 5.62 µM (active) |  |
| NC(=O)[C@H](CCC(=O)O)NC(=O)[C@@]1(O)C[C@@H](O)[C@H](O)[C@@H](NS(=O)(=O)c2cccc(C(F)(F)F)c2)C1 | 5.33% (inactive) |  |  |
| Cc1ccccc1NC(=O)c1cc2cn(C(C)C)cc2s1 |  | 8.91 µM (active) |  |
| O=C1NCc2ccccc2CC12CCCN(CC1CCCCC1)C2 (stereo not drawn) | -23% (inactive) |  |  |
| COc1ccc(-c2cc(-c3cnc4[nH]ccc4c3)cn3cncc23)cn1 |  | 4.47 µM (active) |  |
| O=C(NCC1CC1)c1nc2c(o1)CCN(Cc1cccc(F)c1F)CC2 | -18.3% [at 44.1 µM] (inactive) |  |  |
| O=C(N[C@@H]1C[C@H](Cn2cc(CN3CCS(=O)(=O)CC3)nn2)[C@@H](O)[C@H]1O)c1cnccn1 | -2.17% (inactive) |  |  |
| COc1cccc(CC(=O)NC2CCN(c3cc(-c4ccccc4)[nH]n3)C2)c1 (stereo not drawn) | -15.8% (inactive) |  |  |
| Cc1oc2ccn(Cc3ccccc3F)c(=O)c2c1C(=O)NCc1cccnc1 | -14.6% (inactive) |  |  |
| CC(c1cccs1)N(C)Cc1ccncc1 (stereo not drawn) |  |  | inactive [at 44.1 µM] |
| O=C1NCc2ccccc2CC12CCCN(Cc1ccc(F)cc1O)C2 (stereo not drawn) |  | 4.47 µM (active) |  |
| CCOc1ccc(CNC(=O)c2ccc3nc(CC)c(CC)nc3c2)cc1OC |  |  | inactive |
| O=C(NCc1ccccc1)[C@@H]1Cc2nc[nH]c2CN1Cc1cccc(OC(F)(F)F)c1 |  | 10 µM (active) |  |
| Cc1cccc(C(=O)N2CC(c3nnc(C(C)C)o3)C3(CCOCC3)C2)c1 (stereo not drawn) | -19.4% (inactive) |  |  |
| Cc1ccc(C(=O)Nc2ccc3ncnc(N4CCCCC4)c3c2)s1 | -18.8% (inactive) |  |  |
| O=C1Cc2c(-c3ccc(Oc4ccccc4)cc3)n[nH]c2CN1CCc1ccncc1 |  | 11.2 µM (active) |  |
| O=C(c1ccccc1)N1CCOc2ccc(CN3CCc4ccccc4C3)cc2C1 |  | 7.94 µM (active) |  |
| COc1ccc(C2c3c(oc4ccccc4c3=O)C(=O)N2Cc2ccc3c(c2)OCO3)cc1 (stereo not drawn) | 7.74% (inactive) |  |  |
| COc1ccc(-c2noc(CC3CCN(C(=O)Cc4ccc(C)cc4)CC3)n2)cc1 | -16% (inactive) |  |  |
| CC(NC(=O)c1noc(-c2ccc(F)cc2)n1)c1ccc(F)cc1 (stereo not drawn) |  |  | inactive; activator; fitted 0.8913 uM |
